# PubChem BioAssay AID2551 (National Center for Advancing Translational Sciences (NCATS), 2010)
# The campaign covered roughly 310,000 compounds. About 17,000 (5.5%) were called active. Entries that show only a call come without a potency. Another 11% or so got no clear call; they are omitted. Calls come from the whole dose curve; as a rule, active = well fitted inhibition curve with a large enough effect; inconclusive = small, poorly fitted or top-dose-only effect, or effect the other way; inactive = no such curve, though single readings can be large or run the other way. The full list was thinned out, with actives kept by preference. Where a SMILES comes first, the peptide text is derived from it. [ ]: non-standard residue; d: D form. The star is where a group is joined. ξ: configuration not given here. Cbz = O=C(OCc1ccccc1)*; ξL = CC(C)CC(N)C(=O)O; ξP = O=C(O)C1CCCN1
# Biological target: Nuclear receptor ROR-gamma (Mus musculus) (UniProt P51450)
# Test: qHTS for inhibitors of ROR gamma transcriptional activity; note: nearly all actives have a fitted effect of over 60% in size
# Settings: Drosophila S2 Gal4-RORgamma UAS-luciferase reporter, 20 h; series mostly up to 53.6 µM
# How it was run: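 Using a luciferase readout, inhibitors were identified by reduced reporter activity in Drosophila cells coexpressing a copper-inducible Gal4–ROR gamma fusion and UAS-driven Photinus luciferase, incubated 20 hr after 700 uM copper sulfate.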
# Potency is the fitted concentration of half-maximal effect.
# Sequence of Nuclear receptor ROR-gamma (Mus musculus) (P51450 whole entry, looked up): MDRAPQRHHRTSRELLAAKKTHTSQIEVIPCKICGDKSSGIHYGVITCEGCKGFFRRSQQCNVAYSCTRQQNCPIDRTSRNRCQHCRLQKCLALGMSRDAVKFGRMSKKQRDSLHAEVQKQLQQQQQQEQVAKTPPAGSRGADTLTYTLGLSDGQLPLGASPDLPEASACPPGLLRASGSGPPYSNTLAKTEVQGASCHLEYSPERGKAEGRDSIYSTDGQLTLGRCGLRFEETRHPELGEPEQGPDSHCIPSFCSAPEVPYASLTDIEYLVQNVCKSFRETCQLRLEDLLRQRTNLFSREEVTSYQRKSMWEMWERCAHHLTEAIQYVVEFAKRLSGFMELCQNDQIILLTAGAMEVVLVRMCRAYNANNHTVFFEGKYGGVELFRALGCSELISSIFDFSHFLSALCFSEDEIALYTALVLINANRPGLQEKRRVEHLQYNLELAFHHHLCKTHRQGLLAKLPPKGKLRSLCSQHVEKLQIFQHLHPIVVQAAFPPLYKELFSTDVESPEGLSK
SMILES,Potency,"activity change, negative = inhibition"
Cc1occc1C(=O)Nc1nnc(C2CCCCC2)s1,,0% [at 10 µM] (inactive)
COc1cccc2sc(N(CCCN(C)C)C(=O)CCS(=O)(=O)c3ccccc3)nc12,11.2 µM (active),
CC1CCN(C(=S)NC(=O)c2ccccc2Br)CC1,0.562 µM (active),
O=C1N=C(N2CCc3ccccc3C2)S/C1=C\c1ccc(O)cc1,1.12 µM (active),
O=c1cc(Cl)c2ccccc2n1-c1ccccc1,inactive,
Cc1ccc(-n2nc3c(c2NC(=O)c2ccc4c(c2)OCO4)CSC3)c(C)c1,inactive,
CCCn1nc(NS(=O)(=O)c2ccc(F)cc2)c2cc3ccccc3nc21,inactive,
Cc1cc(C)n(CC(O)COc2ccc(C(C)(C)C)cc2)n1 (stereo not drawn),inactive,
CC(C)C(=O)NC(=S)Nc1ccccc1F,7.08 µM (active),
Nc1nc(CC(=O)CSc2ccc(Cl)cc2)nc(Nc2ccc(F)cc2)n1,14.1 µM (active),
O=C(NCc1ccccc1)C(c1cccnc1)N(C(=O)c1csnn1)c1ccc(F)cc1 (stereo not drawn),inactive,
NC(=O)c1ccccc1NC(=O)c1ccccc1F,inactive,
COc1ccc(N2C(=O)CC(Sc3n[nH]c(-c4ccc(C)cc4)n3)C2=O)cc1 (stereo not drawn),20 µM (active),
COc1ccc(CC(=O)NC(C)CCc2ccccc2)cc1 (stereo not drawn),inactive,
CCc1ccccc1NC(=O)NCCN1CCCCC1,inactive,
Cc1ccc(C)c(OCc2cc(C(=O)N3CCN(c4cnccn4)CC3)no2)c1,inactive,
CC(=O)Nc1nc2ccccc2n1Cc1ccc(C)cc1,1.26 µM (active),
Cc1cccc(OCC(=O)NCCNC(=O)c2cccnc2)c1,inactive,
COC(=O)c1ccc(OC(=O)c2cnccn2)cc1,inactive,
COc1cc(NS(=O)(=O)c2ccc(NC(=S)NC(=O)c3ccccc3)cc2)nc(OC)n1,inactive,
COc1ccc(-n2c(-c3ccc(OC)c(OC)c3)n[nH]c2=S)cc1,11.2 µM (active),
O=C(CNC(=O)c1ccc(Br)o1)NCC1CCCO1 (stereo not drawn),inactive,
COc1ccc(/C=C/NC(=O)c2ccc(OC)cc2)cc1,,-26.7% [at 10 µM] (inactive)
COC(=O)C1=CN(c2ccc(F)c(F)c2)C=C(C(=O)OC)C1c1ccc([N+](=O)[O-])cc1,inactive,
Cc1occc(=O)c1OCc1ccc(F)cc1,inactive,
COc1ccc(N2CCN(Cc3nnc(-c4ccccc4)o3)CC2)cc1,inactive,

SMILES,Potency,"activity change, negative = inhibition"
CCOc1ccc(N(CC(=O)NCC2CCCO2)S(=O)(=O)c2ccc(C)cc2)cc1 (stereo not drawn),inactive,
C/C(=N\NC(=O)c1ccccc1F)c1ccccn1,0.631 µM (active),
COC(=O)CSc1nc2ccccc2c(=O)n1Cc1ccccc1,inactive,
Cc1c(C)c2ccc(OCC(=O)N3CCN(c4cccc(Cl)c4)CC3)cc2oc1=O,inactive,
CCCC1=Nc2cc(C(=O)NCCN3CCCC3)ccc2Sc2ccccc21,inactive,
COC(=O)CSc1nnc(NC(=O)CCc2ccccc2)s1,inactive,
O=C(NCc1ccco1)/C(=C/c1cccc([N+](=O)[O-])c1)NC(=O)c1ccco1,inactive,
CC(C)(C)C1CCC(C(=O)NCC(c2cccs2)N2CCOCC2)CC1 (stereo not drawn),inactive,
O=C1C(=O)N(CCCN2CCOCC2)C(c2ccc([N+](=O)[O-])cc2)/C1=C(\O)c1ccc2c(c1)OCCO2 (stereo not drawn),inactive,
CC(=O)Nc1ccc(C(=O)Nc2nc(-c3cc(C)n(Cc4ccccc4)c3C)cs2)cc1,,3.29% [at 10 µM] (inactive)
CC(=O)Nc1ccc(NC(=O)C2CCCN(S(=O)(=O)c3ccc(Cl)cc3)C2)cc1 (stereo not drawn),inactive,
Cc1ccc(NC(=S)NCc2ccccc2Cl)c(C)c1,6.31 µM (active),
O=C(NCCOc1ccccc1)c1ccccc1,inactive,
COc1ccc(CN2CCCC(N3CCc4ccccc4C3)C2)c(O)c1 (stereo not drawn),inactive,
COc1cc2[nH]c(=S)n(Cc3ccc(C)o3)c(=O)c2cc1OC,5.01 µM (active),
CC1CCCN(CCCNC(=O)CN2C(=O)COc3ccc(S(=O)(=O)N4CCOCC4)cc32)C1 (stereo not drawn),inactive,
CCNS(=O)(=O)c1ccc(CCC(=O)N2CCN(c3ccc(OC)cc3)CC2)cc1,inactive,
C=CCC1=C/C(=C\c2c(N)n3nc(CC(=O)N4CCOCC4)sc3nc2=O)C=C(OC)C1=O,inactive,
Cc1ccc(SC(C)C(=O)NCc2ccc(F)cc2)cc1 (stereo not drawn),inactive,
COC(=O)c1cc(NS(=O)(=O)c2ccc3c(c2)c(=O)n(C)c(=O)n3C)cc(C(=O)OC)c1,inactive,
COC(=O)c1cc(-c2cccs2)nc2ccccc12,inactive,
Cc1ccc(Cn2c(NC(=O)c3ccco3)nc3ccccc32)cc1,0.282 µM (active),
Oc1cccc(/C=N/Nc2ccc(Cl)nn2)c1O,1.41 µM (active),
COc1cc2cc(C(=O)N/N=C/c3cccc(OC)c3OC)[nH]c2cc1OC,inactive,
CCOc1ccc(NC(=O)C(C)N2C(=O)c3ccccc3C2=O)cc1 (stereo not drawn),inactive,
O=C(CN1CCN(c2ccc(F)cc2)CC1)Nc1ccccc1,inactive,

SMILES,Potency,"activity change, negative = inhibition"
CCOC(=O)c1sc(NC(=O)CCN2CCOCC2)c(C(=O)OCC)c1C,inactive,
CN1CCC(OC(=O)COc2ccc(Cl)cc2Cl)CC1,inactive,
O=C(CCn1nnc2ccccc21)OCC(=O)c1ccc([N+](=O)[O-])cc1,inactive,
CC(C)NS(=O)(=O)c1ccc(OCC(=O)NC2CCCCCC2)cc1,inactive,
COc1ccc(-n2nc(C(=O)NCC(=O)N3CCN(c4ccccc4OC)CC3)c3ccccc3c2=O)c(OC)c1,inactive,
Cc1ccccc1N(C(=O)CNC(=O)c1cccs1)C(C(=O)NC1CCCC1)c1ccncc1 (stereo not drawn),inactive,
CSCC[C@H](NC(=O)N1CCn2c1nc1ccccc12)C(=O)NCc1ccc2c(c1)OCO2,inactive,
Cc1ccc(C)c(N2CCN(C(=O)CCCCCn3c(=S)[nH]c4ccc(N5CCOCC5)cc4c3=O)CC2)c1,10 µM (active),
COC(=O)c1ccc(CNC(=O)C2CCC(=O)N(Cc3cccc(F)c3)C2)cc1 (stereo not drawn),inactive,
CCOCCOC(=O)C1=C(C)NC(=O)NC1c1ccc2c(c1)OCO2 (stereo not drawn),inactive,
Cc1ccc(CNC(=O)[C@@H](NC(=O)Cc2ccccc2)C(C)C)cc1,inactive,
S=c1[nH]c(-c2cccs2)cn1-c1ccccc1,5.01 µM (active),
CC1CN(C(=S)Nc2ccccc2F)CC(C)O1 (stereo not drawn),inactive,
CN(C)C(=O)Cn1c(=O)n(S(=O)(=O)c2ccccc2)c2ccccc21,inactive,
Cc1ccc(C(=O)NCCNC(=O)c2cnccn2)cc1,inactive,
O=C(N/N=C/c1cc([N+](=O)[O-])ccc1O)/C(=C\c1cccs1)NC(=O)c1ccccc1,11.2 µM (active),
Cc1ccc(C(=O)NCC(=O)OCc2nnc(-c3ccccc3)o2)cc1,inactive,
CC(C)c1nc2cc(C(=O)NC(C)c3cnn(C)c3)ccc2o1 (stereo not drawn),inactive,
COc1ccc(-n2cc(CN(C)Cc3n[nH]c(=O)[nH]3)c(-c3cccc(F)c3)n2)cc1,inactive,
Cc1onc(-c2c(Cl)cccc2Cl)c1C(=O)NNC(=O)c1c(-c2c(Cl)cccc2Cl)noc1C,inactive,
C=CCn1c2ccccc2c2nnc(SCc3[nH]c(=O)[nH]c3C(=O)CCCCC(=O)OCC)nc21,12.6 µM (active),
COc1ccc(NC(=S)NCC2CCN(c3ccc(OC)cc3)C2)cc1 (stereo not drawn),3.16 µM (active),
Cc1ccc(-n2[nH]c(C)c(/C=N/NC(=O)c3cccc([N+](=O)[O-])c3)c2=O)cc1C,1.12 µM (active),
COc1ccccc1/C=C/C(=O)NC(=S)N1CCOCC1,7.08 µM (active),
CCc1ccc(-c2cc(C)no2)cc1S(=O)(=O)NCCc1ccc(S(N)(=O)=O)cc1,inactive,
CC(C)CC(NC(=O)C1CCCN1C(=O)[C@@H](C)NC(=O)OCc1ccccc1)C(=O)NCC(N)=O (stereo partly drawn) (Cbz-[dA][ξP][ξL]G-NH2),inactive,

SMILES,Potency,"activity change, negative = inhibition"
Cc1cc2c(c(=O)n1Cc1ccccc1)C1O[C@](CCCCN3C(=O)c4ccccc4C3=O)(Cc3ccccc31)O2,,18.4% [at 10 µM] (inactive)
CCOc1ccc(-n2c(SCC(=O)OC)nc3sc4c(c3c2=O)CCN(C)C4)cc1,inactive,
COc1ccc(-c2cn3ccsc3n2)cc1,inactive,
CC(C)c1ccc(NC(=O)NC2CCCCC2)cc1,inactive,
CC(C)c1ccc(NC(=S)NC2CC3C=CC2C3)cc1 (stereo not drawn),3.55 µM (active),
COc1cccc(NC(=S)NCCCN2CCOCC2)c1,inactive,
CN(C)CCOC1c2ccccc2-c2ccccc21,inactive,
Cc1ccc(C2CCN(C(=S)Nc3cccc(Cl)c3)C2)cc1 (stereo not drawn),10 µM (active),
N#CCC(=O)NC1CCC(CC2CCC(NC(=O)CC#N)CC2)CC1 (stereo not drawn),inactive,
CCNC(=O)N1CCCC(C(=O)c2ccc(-c3ccccc3)cc2)C1 (stereo not drawn),inactive,
O=C(COCc1cc(-c2ccc3c(c2)OCO3)on1)N1CCN(c2cccc(Cl)c2)CC1,inactive,
COc1ccc(CCN2C(=O)C(C)=C(C)C2=O)cc1OC,inactive,
O=C(Nc1cn(-c2ccccc2)nc1-c1ccccc1)c1ccccc1,inactive,
CCOc1c(CNCc2ccc(C(=O)O)cc2)cccc1OC,inactive,
Cc1cc(C)c2[nH]c(=O)c(CN(Cc3ccccc3)C(=S)NCCCN(C)C)cc2c1,inactive,
COc1ccccc1/C=C/C=N/NC(=O)CN1CCN(Cc2ccccc2)CC1,inactive,
Cn1ncc2c(N3CCCCC3)nc(NCCCO)nc21,inactive,
COC(=O)NNC1=CC(=O)CC(C)(C)C1,inactive,
Cc1nc2cc3c(cc2s1)OCO3,inactive,
Cc1c(OC(C)C(=O)NCC2CCC(C(=O)O)CC2)ccc2c1oc(=O)c1ccccc12 (stereo not drawn),inactive,
COc1cc(C(=O)N[C@@H](C)C(=O)NCc2ccco2)cc(OC)c1OC,inactive,
Cc1cccc(CNS(=O)(=O)c2ccc(-c3cnc(C4CC4)o3)cc2)c1,inactive,
CCOc1cc(C)ccc1OCc1nnc(SCC(=O)Nc2cccc(C(=O)O)c2)n1-c1ccccc1,inactive,
Cc1ccc(C(C)C)cc1OCC(=O)Nc1ccccc1N1CCCC1,inactive,
CCCCCC1CC(COc2ccccc2)OC1=O (stereo not drawn),inactive,
